Measured values as given in PubChem BioAssay (NCI).
Compounds without any hit were thinned out: in the full panel of roughly 83,000, 20% have a hit.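 In brief: 96-well plates, 48 h treatment, single concentration, percent growth endpoint.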 Values without a mark were called inactive. Activity calls are given as the source filed them. How the source made its calls: active means growth percent below 10; inactive means the rest.

These compounds were tested on RXF 393 renal (assay: NCI-60 one-dose screen, 48 h (100 = growth as untreated, 0 = no growth, -100 = all killed)). Conditions: 10 µM unless noted.
In the case of `Cc1cc(C)c(N2C(=O)CC(Nc3ccc(Cl)cc3Cl)C2=O)c(C)c1` (centres undefined), the growth is reported as 121%.
For `CC(=O)Nc1cccc(Nc2nc(N[C@@H](C)c3ccccc3)c3ccccc3n2)c1`, the growth was -48.3% (active).
In the case of `COc1cc(-c2nn(C(C)(C)C)cc2-c2ccnc(NCCCNS(=O)(=O)c3cccc(F)c3)n2)ccc1Cl`, the growth is reported as -0.456% (active).
For `NC(=O)c1cccc(-n2ccc3cc(NC(=O)Nc4ccc(N5CCOCC5)c(C(F)(F)F)c4)ccc32)n1`, the growth was -46.4% (active).
With `O=S(=O)(Nc1cccc2ccccc12)c1ccc(-c2cnc(C3CC3)o2)cc1` the growth was 7.94% (active).
With `CCOC(=O)c1c(N)c(C#N)cn1-c1cc(OC)c(OC)c(OC)c1` the growth was 112%.
Compound `COc1ccc2c(c1)c(-c1cc(N)n3nc(-c4cn(C)c5ccc(OC)cc45)cc3n1)cn2C` has a growth of 128%.
`C[C@@H](Nc1c(C#N)cnc2ccc(-c3cnc(Cl)c(NS(C)(=O)=O)c3)cc12)c1ccccc1` was tested, and the growth was -40.2% (active).
With `Cc1ccc(NC(=O)N[C@@H](Cc2cc(F)cc(F)c2)C(=O)NC2C(=O)N3C[C@H](O)C[C@H]3C(=O)N3CCCC[C@H]3C(=O)N[C@@H](CO)C(=O)N3C[C@H](C)C[C@H]3C(=O)O[C@H]2C)c(F)c1` (some centres undefined) the growth was 100%.
With `CCO/C=N/C1=C(C#N)C(c2ccc(F)cc2)c2sc3c(C)cccc3c2O1` (centres undefined) the growth was 0.223% (active).
`c1cn2c(ccc3nc(-c4cn[nH]c4)c4c(c32)CCCC4)n1` gave a growth of 43.6%.
`O=c1[nH]c2ccccc2cc1CSc1ccccc1Nc1nccc(-c2ccc(Cl)cc2)n1` showed a growth of 93.5%.
In the case of `Cc1noc(C)c1CSc1nc2ccccc2n1-c1ccccc1`, the growth is reported as 60.4%.
In the case of `Cn1cc(CNc2nc3ccc(OC/C(=C/F)CN)cc3o2)ccc1=O`, the growth is reported as 107%.
`CC(C)(C)CC(C)(C)n1nnnc1C(Nc1nccs1)c1cc2cccc3ccc4cccc1c4c32` (centres undefined) showed a growth of 119%.
In the case of `COc1ccc(/C(N)=N/C(N)=N/c2nc3ccccc3s2)cc1`, the growth is reported as 65.7%.
`COc1ccc(-c2nn(-c3ccc(S(C)(=O)=O)cc3)cc2/C=N/O)cc1` gave a growth of 103%.
`CCOc1cccc(-c2nc3sccn3c2-c2ccnc(S(C)(=O)=O)n2)c1` gave a growth of 98.3%.
For `O=C(c1ccc(Cl)cc1)C1[C@H](c2ccc(Cl)cc2)[C@@H](c2ccccc2)NC12C(=O)Nc1ccccc12` (some centres undefined), the growth was 48%.
